Experimental data from PubChem BioAssay (EPA / NIEHS).
Where “and” joins values, the source holds several entries; their conditions need not be identical. Equal entries are not always repeated. Results filed as inconclusive are left out. Some compounds were tested as several samples or in several runs, with calls that do not always agree. Calls of active or inactive are those of the source. Rule for the calls, unless noted: active = hit-call score of the fitted dose curve at least 0.9, where 1 is the maximum; inactive = score below 0.9.

How the values were obtained:
[1] = BSK_3C_SRB: Viability Assessment in the BioMAP Diversity Plus: 3C Assay (AID 2283023); settings: primary human endothelial cells (HUVEC);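 note: cells read 24 h after compound dosing; fitted both ways against DMSO so a hit may be signal rise or drop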
How it was run: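 HUVEC, 24 h post-dose; 10% TCA fix, 0.1% SRB stain, A560 nm. Bidirectional curve fit vs DMSO negative control.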

[2] = read-out: Matrix Metallopeptidase 1 (MMP1), MMP1 (gene 4312); assay: BSK_BE3C_MMP1: BioMAP Diversity Plus: BE3C Assay for Matrix Metallopeptidase 1 (MMP1) Biomarker Activity (AID 2283024); settings: primary human bronchial epithelial cells; actives raise or lower the signal
How it was run: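 ELISA read-out of MMP1 in human lung bronchial epithelial primary cultures, 24 h post-dose; bidirectional curve fit vs DMSO baseline, gain or loss of signal scored.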

[3] = BSK_3C_Vis: BioMAP Diversity Plus: 3C Assay for Morphology Visualization (AID 2283025); settings: primary human endothelial cells (HUVEC);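 note: fitted both ways so gain or loss versus DMSO counts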;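 for AC50: light microscopy image of cell morphology used as background control; cells imaged 24 h after dosing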
How it was run: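 HUVEC, 3C system; light microscopy of morphology at 24 h post-dose. Bidirectional fit vs DMSO baseline. Secondary readout, background-control function.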

[4] = read-out: Pselectin, SELP (gene 6403); assay: BSK_4H_Pselectin: BioMAP Diversity Plus: 4H Assay for Pselectin Biomarker Activity (AID 2283026); settings: primary human endothelial cells (HUVEC); actives raise or lower the signal
How it was run: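 HUVEC, 24 h chemical exposure; P-selectin read by ELISA. Bidirectional curve fit vs DMSO baseline; gain or loss of signal scored.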

[5] = BSK_4H_SRB: Viability Assessment in the BioMAP Diversity Plus: 4H Assay (AID 2283027); settings: primary human endothelial cells (HUVEC);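 note: cells exposed to compound for 24 h before staining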;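 for AC50: curves fitted both ways versus DMSO so AC50 may be loss or gain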
How it was run: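 Cytotoxicity readout: sulforhodamine B (0.1%) staining of total protein after 10% TCA fixation, measured at 560 nm in human umbilical vein endothelium at 24 h. DMSO set the baseline; fitting was bidirectional.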

[6] = BSK_BE3C_SRB: Viability Assessment in the BioMAP Diversity Plus: BE3C Assay (AID 2283028); settings: primary human bronchial epithelial cells
How it was run: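 Primary human bronchial epithelium; chemical dosing, 24 h; 10% TCA fix, 0.1% SRB stain, A560; bidirectional fit vs DMSO baseline.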

[7] = read-out: Thrombomodulin, THBD (gene 7056); assay: BSK_3C_Thrombomodulin: BioMAP Diversity Plus: 3C Assay for Thrombomodulin Biomarker Activity (AID 2283029); settings: primary human endothelial cells (HUVEC); actives raise or lower the signal
How it was run: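 HUVEC, 3C conditions; compound 24 h; thrombomodulin by ELISA; bidirectional curve fit vs DMSO baseline; parallel SRB total-protein staining for cytotoxicity.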

[8] = read-out: Urokinase-type plasminogen activator receptor (uPAR), PLAUR (gene 5329); assay: BSK_4H_uPAR: BioMAP Diversity Plus: 4H Assay for Urokinase-type plasminogen activator receptor (uPAR) Biomarker Activity (AID 2283030); settings: primary human endothelial cells (HUVEC); actives raise or lower the signal
How it was run: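 HUVEC, 24 h post-dose; uPAR by ELISA; bidirectional fit vs DMSO baseline.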

[9] = read-out: Vascular endothelial growth factor receptor 2 (Homo sapiens) (UniProt P35968); assay: BSK_4H_VEGFRII: BioMAP Diversity Plus: 4H Assay for Vascular endothelial growth factor receptor 2 (VEGFR2) Biomarker Activity (AID 2283031); settings: primary human endothelial cells (HUVEC); actives raise or lower the signal;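 for AC50: cell-surface VEGFR2 protein level quantified by ELISA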
How it was run: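 HUVEC (human primary), 4H system; 24 h post-dose; VEGFRII by ELISA; bidirectional curve fit vs DMSO baseline; gain or loss of signal scored.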

[10] = biological target: human Vitamin D Receptor (VDR), VDR (gene 7421) (UniProt P11473); assay: ATG_VDR_TRANS: Attagene TRANS-FACTORIAL HepG2 Assay for human Vitamin D Receptor (VDR) (AID 2283022; active = hit-call score of the fitted dose curve at least 0.9, where 1 is the maximum)
Sequence of human Vitamin D Receptor (VDR), VDR (gene 7421) (P11473 whole entry, looked up, the tested form may be a part): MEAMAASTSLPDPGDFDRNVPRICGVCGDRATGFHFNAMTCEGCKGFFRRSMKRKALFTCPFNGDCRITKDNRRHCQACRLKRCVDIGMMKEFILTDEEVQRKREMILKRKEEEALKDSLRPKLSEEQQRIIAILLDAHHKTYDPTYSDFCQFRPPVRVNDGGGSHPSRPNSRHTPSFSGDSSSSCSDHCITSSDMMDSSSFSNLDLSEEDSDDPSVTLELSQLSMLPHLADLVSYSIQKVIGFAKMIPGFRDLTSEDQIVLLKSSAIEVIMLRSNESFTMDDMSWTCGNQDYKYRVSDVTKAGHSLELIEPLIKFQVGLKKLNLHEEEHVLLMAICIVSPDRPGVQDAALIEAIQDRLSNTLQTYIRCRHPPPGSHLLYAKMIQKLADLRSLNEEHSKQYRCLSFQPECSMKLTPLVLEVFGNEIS
How it was run: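 RT-PCR/capillary electrophoresis read-out of reporter mRNA induction in transiently transfected HepG2; 24 h dosing; chimeric NR-Gal4 (TRANS format); gain-of-signal fit against DMSO baseline.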

Measured: AC50

Cc1[nH]c(=O)n(C(C)(C)C)c(=O)c1Cl
not listed: [10]
inactive: all other assays above

CNC(=O)Oc1cccc(N=CN(C)C)c1
active: [3] 39 µM
not listed: [6] | [10]
inactive: all other assays above

ClC1C(Cl)C(Cl)C(Cl)C(Cl)C1Cl (stereo not given)
active: [1] 18.5 µM and 28.3 µM and 20 µM | [3] 38.6 µM | [4] 5.2 µM | [5] 20 µM
inactive: [1] | [2] | [3] | [4] | [5] | [7] | [8] | [9]

CCCN(CCC)c1c([N+](=O)[O-])cc(C(F)(F)F)cc1[N+](=O)[O-]
active: [1] 24.8 µM | [3] 13.7 µM | [4] 36.5 µM
not listed: [6] | [10]
inactive: all other assays above

CNC(=O)Oc1ccccc1OC(C)C
not listed: [6] | [10]
inactive: all other assays above

COP(=S)(OC)Oc1ccc(SC)c(C)c1
active: [2] 3.97 µM | [5] 5.31 µM
not listed: [1] | [6]
inactive: all other assays above

CC(C)N(C(=O)COc1nnc(C(F)(F)F)s1)c1ccc(F)cc1
active: [4] 11.1 µM
not listed: [6] | [10]
inactive: all other assays above

O=[N+]([O-])c1c(Cl)c(Cl)c(Cl)c(Cl)c1Cl
active: [1] 30.9 µM | [3] 37.5 µM
not listed: [10]
inactive: all other assays above

Oc1ccc(Cl)cc1Cc1ccccc1
inactive: [7] | [9]
active: [1] 24.4 µM [middle of 7 runs] | [2] 32.8 µM [middle of 7 runs] | [3] 37.9 µM and 14.7 µM and 20 µM | [4] 28.2 µM [middle of 7 runs] | [5] 28.1 µM [middle of 7 runs] | [7] 31.8 µM [middle of 5 runs] | [8] 34 µM [middle of 7 runs] | [9] 23.8 µM

COc1cc(OC)nc(NC(=O)NS(=O)(=O)c2cc(NC=O)ccc2C(=O)N(C)C)n1
not listed: [6] | [10]
inactive: all other assays above

COc1nn(CSP(=S)(OC)OC)c(=O)s1
not listed: [6] | [10]
inactive: all other assays above

COC(=O)c1ccccc1S(=O)(=O)NC(=O)N(C)c1nc(C)nc(OC)n1
active: [4] 12.9 µM
not listed: [6] | [10]
inactive: all other assays above

O=C1c2ccccc2C(=O)N1SC(Cl)(Cl)Cl
active: [2] 34.9 µM
not listed: [6]
inactive: all other assays above

CCOC1Oc2ccc(OS(C)(=O)=O)cc2C1(C)C (stereo not given)
active: [1] 24.1 µM
not listed: [10]
inactive: all other assays above

CCOc1nc(NC)nc(NC(=O)NS(=O)(=O)c2ccccc2C(=O)OC)n1
not listed: [10]
inactive: all other assays above

C[C@H]1[C@H](c2ccc(Cl)cc2)SC(=O)N1C(=O)NC1CCCCC1
inactive: [4] | [7] | [8] | [9]
active: [1] 12.1 µM | [2] 12.8 µM | [3] 15.2 µM | [5] 20 µM

N#CN
not listed: [6] | [10]
inactive: all other assays above

CCCN(CCOc1c(Cl)cc(Cl)cc1Cl)C(=O)n1ccnc1
inactive: [2] | [3] | [8] | [9]
active: [1] 32 µM | [4] 33.8 µM | [5] 29.8 µM | [7] 12 µM
